Here are results for 63 compounds from PubChem BioAssay AID1578 (Sanford-Burnham Center for Chemical Genomics, 2009).

Among all 290,000 compounds or so, about 3,000 (1%) were called active. The sample as a whole holds a higher share of actives than the screen did. Values without a mark were called inactive. Rule as the data show it: active = inhibition mostly above about 36% (no sharp cut-off); inactive = mostly below about 34%.

A short description of this assay: inhibition of NOD1-driven NF-kB reporter – cell-based, luminescence, uHTS, primary screen (AID 1578).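 Also: HEK-293T reporter cells stimulated with the NOD1 agonist gamma-tri-DAP.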 The conditions noted are these: NOD1-driven NF-kB luciferase reporter cells, at 4 µM, active compounds read high. On the technique in general: In a reporter assay the amount or activity of a reporter protein is the signal.
Consider `COCCCNC(=S)N1CCN(S(C)(=O)=O)CC1`, for which the inhibition was -18.9%.
Regarding `CC(Sc1nc(N)c(NC(=O)c2ccc(Br)o2)c(=O)[nH]1)C(=O)O` (stereo not drawn), the inhibition is -18.7%.
Then `COc1cccc(NC(=O)C2COc3ccccc3O2)c1` (stereo not drawn), with 104% (active); and `CN1Cc2c(N3CCOCC3)nc3sc(C#N)c(N)c3c2CC1(C)C`, with -1.3%; and `COc1ccc(-n2c(=O)c(CCC(=O)N(C)Cc3ccccc3C)nc3ccccc32)cc1`, with -8.4%.
As for `COc1ccc(NC(=O)c2cc(-c3ccc(OC)c(OC)c3)on2)cc1OC`, the inhibition was -8.9%.
In the case of `CCOc1cc(C2/C(=C(/O)c3ccc(OC)cc3)C(=O)C(=O)N2CC2CCCO2)ccc1O` (stereo not drawn) it was -1.7%; in that of `CCc1cccc2c(C(=O)COC(=O)c3ccc(O)cc3)c[nH]c12`, -17.9%; in that of `Cc1cc(C)cc(-n2ncc3c2CCCC3NC(=O)C2(C(N)=O)CC2)c1` (stereo not drawn), -11.6%.
Regarding `Cc1cc(=O)[nH]c(SC(C)C(=O)Nc2cccc3ccccc23)n1` (stereo not drawn), the inhibition is -23.2%.
`CCOc1ncccc1C(=O)Nc1nnc(C)s1`: the inhibition is -28.7%.
`COc1ccccc1C(=O)NCCC(=O)NCCOc1ccccc1`: the inhibition is 7.7%.
Then `Nc1cc(S(=O)(=O)c2ccc(O)c(N)c2)ccc1O`, with -4.4%; and `O=C1c2ccccc2C(=O)C2OC12` (stereo not drawn), with 70.9% (active); and `CCOc1ccc(N=Nc2ccc(O)c3ncccc23)cc1`, with 25.7%.
Take `Cn1c(O)c(N=NC(=O)CNC(=O)/C=C/c2ccccc2)c2ccccc21`: the inhibition is 24.3%.
For `O=C(CSc1nccc(=O)[nH]1)NC1CCCC1`, the inhibition is -1.9%.
Then `CCOc1ccc(/C=C/c2nc(C#N)c(NCCCN(C)C)o2)cc1`, with 2.8%.
Then `COc1ccc(C(=O)/C=C/Nc2ccc(S(=O)(=O)Nc3nc(C)cc(C)n3)cc2)cc1OC`, with -18.8%; and `Nc1ccc2nc(SCc3ccccc3F)sc2c1`, with -8.7%.
`CCOC(=O)N1CCN(C(=O)c2ccc(CNS(=O)(=O)c3ccc(C)cc3)cc2)CC1`: the inhibition was -13.1%.
In the case of `O=C(O)Cc1sc(-c2ccccc2Cl)nc1-c1ccccc1` it was 44% (active); in that of `CC(C)c1ccc(Nc2nc(Cl)nc(Cl)n2)cc1`, -33%.
Turning to `O=C(O)Cc1ccc(NC(=O)Cc2ccc3ccccc3c2)cc1`, the inhibition was -30.6%.
For `Cc1cc(C(=O)COC(=O)CN(C)S(=O)(=O)c2ccc(Cl)cc2)c(C)n1Cc1cccs1`, the inhibition is -20.9%.
Turning to `COc1ccc(OC)c(/C=C/C(=O)N2C(=O)c3cccc(N)c3C2=O)c1`, the inhibition was 88.6% (active).
In the case of `CN(C)C(=O)CSc1cccc2cccnc12` it was 85.5%; in that of `CCN(CC)CCn1c(=N)n(CC(O)c2ccco2)c2ccccc21` (stereo not drawn), 62% (active); in that of `CCOc1ccc2nc(NC(=O)CSc3nc4cccnc4n3C)sc2c1`, -1%.
In the case of `COc1cc2[nH]c(=O)n(C3CCCCC3)c(=O)c2cc1OC` it was 3.9%; in that of `Cc1nn(Cc2ccc(F)cc2)c2sc(C(=O)Nc3ccc(N4CCOCC4)cc3N3CCOCC3)cc12`, -10.3%; in that of `COC(=O)c1sc(SC)c(S(=O)(=O)C(C)C)c1N/N=C(\C#N)C(=O)c1ccccc1`, -8.9%.
In the case of `CCN(CC)C(=S)Sc1c(-c2ccccc2)c2cc(Cl)ccc2[nH]c1=O` it was 78.1% (active).
As for `CCn1c(-c2ccccc2)c(C(=O)CC#N)c2ccccc21`, the inhibition is -39.5%.
As to `N#Cc1cnc(SCC(=O)NNC(=O)COc2cccc3ccccc23)nc1N`, the inhibition is -19.9%.
Then `CCOc1ccc(NC(=O)NC(C)CC)cc1` (stereo not drawn), with 31.5% (active); and `CC(C(=O)NCc1ccccc1)N1C(=O)C2CC=C(Cl)CC2C1=O` (stereo not drawn), with 13.9%; and `COC(=O)C(Cc1c[nH]c2ccccc12)NC(=O)CNC(C)=O` (stereo not drawn), with 6.8%.
Consider `CCCCN1CC(=O)N2Cc3[nH]c4ccccc4c3C[C@H]2C1=O`, for which the inhibition was -2.4%.
In the case of `CCOC(=O)CN(c1ccccc1C)S(=O)(=O)c1ccc(Cl)cc1` it was 21.3%; in that of `O=C(c1ccco1)N1CCN(Cc2nnc(-c3cccc(Br)c3)o2)CC1`, 37.7%; in that of `Cc1ccc(NC(=O)CCn2cnc3cc(C)c(C)cc32)cc1`, -8.2%.
Regarding `CCOC(=O)c1c(NC(=O)C(=O)N/N=C/c2ccccc2OC)sc2c1CCCCC2`, the inhibition was 7.6%.
Then `C(=C\c1ccc2ccccc2n1)/c1ccccc1`, with 0%; and `Cc1ccc(S(=O)(=O)c2c(C)cc(C)[nH]c2=O)cc1`, with -7.8%; and `COc1ccc(C(=O)NCCN2C(=O)S/C(=C\c3cccnc3)C2=O)cc1[N+](=O)[O-]`, with 1.6%.
In the case of `COc1cc(/C=C/c2cc(C(F)(F)F)[nH]c(=O)n2)cc(OC)c1OC` it was 86.7% (active); in that of `Fc1ccc(/C=N/NC(=S)Nc2ccc(Cl)cc2Cl)cc1`, 8.9%.
Turning to `CCOC(=O)N1CCN(C(=O)CSCC(=O)Nc2nc(-c3ccc(C)cc3)cs2)CC1`, the inhibition was 13.3%.
In the case of `Cc1cc(C)c(C2C(C#N)=C(N)Oc3n[nH]c(C)c32)cc1CN1CCOCC1` (stereo not drawn) it was -16%; in that of `Cc1ccc(C(=O)COC(=O)c2cc(Cl)nc3ccccc23)cc1`, -10.7%.
In the case of `COc1ccccc1NC(=S)NCCc1c[nH]c2ccccc12` it was 86% (active); in that of `Clc1ccc(-c2nnc(C3CCCCC3)o2)cc1`, 70.8% (active); in that of `CN(C)S(=O)(=O)N1CCC(Oc2cccc(C(=O)NC3CCOC3)c2)CC1` (stereo not drawn), -17.9%.
In the case of `N#CCCN(C(=O)CCl)c1cccc(Cl)c1`, the inhibition was 58% (active).
Then `O=C(c1ccco1)N1CCN(C(=O)c2cc3c(s2)-c2ccccc2OC3)CC1`, with -13%.
Then `Cc1ccc(C2N(c3cccc(Cl)c3)C(=O)N3CCCN23)cc1` (stereo not drawn), with 4.2%.
In the case of `Cc1ccc(-n2[nH]c(C)c(/C=N/NC(=O)c3cccc([N+](=O)[O-])c3)c2=O)cc1C` it was 92.8% (active); in that of `Cc1cc(=O)[nH]c(N=N/C(=N/Nc2ccccc2C)c2ccccc2)n1`, 45.2%; in that of `CCOC(=O)c1cccc(NC(=O)c2ccc3c(c2)OCO3)c1`, -56.6%.
With `Cc1ccsc1/C=N\NC(=O)Cn1nnc2ccccc21`, the inhibition was -9.3%.
In the case of `Cc1c(CC(=O)NCCCC(=O)O)c(=O)oc2cc3occ(-c4ccccc4)c3cc12`, the inhibition was -6.5%.
Then `Cc1cc(-n2c(C)cc(C(=O)CSc3nc(N)cc(=O)[nH]3)c2C)no1`, with 9.7%.

The term inhibition denotes the relative decrease from the control value, in per cent.
